The text below walks through data of PMC5540273 (PLoS ONE, 2017).

Test systems include PAK1; PAK2; PAK3; PAK4; PAK6; PAK7; PDGFRA.
What all share (conditions): concentration: 1 μM, replicates: in singlicate; n = 1
The next test concerns T1, PCTK1.
T1 construct: gene CDK16

Another test deals with T2, PCTK2.
T2 construct: gene CDK17

For another test, the system named is T3, PCTK3.
T3 construct: gene CDK18
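Note: KINOMEscan kinase panel screen.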

As to `Clc1cccc(-c2nc(Nc3ccncc3)c3ccccc3n2)c1` [GW873004], the “%Inh” value in the test on PAK1 worked out at 0%; in the test on PAK2 it was 0%; with PAK3, 37%; with PAK4, 16%; with PAK6, 0%; with PAK7 it was 0%. Besides, the “%Inh” value in the test on PCTK1, in the test with PCTK2, with PCTK3 and in the test on PDGFRA was 0% each time.
For the compound `FC(F)(F)c1cc(Nc2nccc(-c3c(-c4ccc(Cl)cc4)nn4ncccc34)n2)ccc1Cl` [GW829351], the “%Inh” value is 0% in the test with PAK1; 17% in the test with PAK2; 0% in the test with PAK3; 0% with PAK4; 0% in the test with PAK6; 0% in the test on PAK7. Moreover, the “%Inh” value with PCTK1, with PCTK2, with PCTK3 and with PDGFRA was 0% in each case.
Consider `Oc1ccc2ncnc(Nc3ccc(OCc4ccccc4)cc3)c2c1` [GI262866], for which the “%Inh” value turned out to be 22% in the test on PAK1; 29% with PAK2; 87% with PAK3; 0% in the test with PAK4; 0% in the test with PAK6; 0% in the test with PAK7. In addition, the “%Inh” value turned out to be 10% in the test with PCTK1, 0% in the test with PCTK2, 13% in the test on PCTK3 and 0% in the test with PDGFRA.
With `Cl.Cl.c1ccc(-c2cc3ccncc3cc2OC2CCNCC2)cc1` [GSK1122999], the “%Inh” value came to 15% in the test with PAK1; 31% with PAK2; 47% in the test on PAK3; 0% in the test with PAK4; 0% with PAK6; 2% in the test on PAK7. The “%Inh” value in the test on PCTK1 came out at 2%; in the test on PCTK2, 12%; in the test with PCTK3, 13%; with PDGFRA it was 0%.
As to `CSc1nn2c(=O)cc(N3CCOCC3)nc2n1Cc1cccc(Cl)c1Cl` [GSK2347225], the “%Inh” value with PAK1 worked out at 13%; in the test with PAK2, 13%; in the test on PAK3, 15%; in the test with PAK4, 0%; in the test on PAK6, 0%; with PAK7, 26%. The “%Inh” value in the test on PCTK1 turned out to be 15%; in the test with PCTK2, 0%; in the test on PCTK3, 0%; in the test on PDGFRA, 0%.
On to `Fc1cccc(COc2ccc(Nc3ncnc4sc(-c5ccc[nH]5)cc34)cc2Cl)c1` [GW707818], for which the “%Inh” value is listed as 6% in the test on PAK1; 5% in the test with PAK2; 0% in the test with PAK3; 6% with PAK4; 11% in the test on PAK6; 12% in the test on PAK7. In addition, the “%Inh” value in the test with PCTK1 amounted to 0%; in the test on PCTK2 it was 22%; with PCTK3, 0%; in the test with PDGFRA it was 0%.
In the case of `Nc1n[nH]c2nnc(-c3ccccc3)cc12` [SB-517389], the “%Inh” value in the test with PAK1 is on record as 12%; with PAK2, 8%; in the test with PAK3 it was 0%; with PAK4, 0%; with PAK6 it was 0%; in the test with PAK7, 2%. Besides, the “%Inh” value with PCTK1 was 7%; with PCTK2, 20%; with PCTK3 it was 15%; in the test on PDGFRA, 0%.
Take `FC(F)(F)c1ccc(-c2cc(-c3c[nH]nc3-c3ccccn3)ccn2)cc1` [GW599550]: the “%Inh” value in the test on PAK1 came out at 11%; in the test with PAK2 it was 28%; in the test on PAK3, 32%; in the test on PAK4 it was 0%; in the test with PAK6, 0%; with PAK7, 0%. In addition, the “%Inh” value with PCTK1 was 0%; in the test with PCTK2 it was 11%; with PCTK3, 25%; in the test with PDGFRA, 11%.
On to `Cl.O=S(=O)(c1cccc(F)c1)c1ccc(Nc2ncnc3cc(Br)sc23)cc1Cl` [GSK306886], for which the “%Inh” value in the test with PAK1 turned out to be 1%; in the test with PAK2 it was 0%; in the test with PAK3, 0%; with PAK4, 1%; with PAK6 it was 1%; in the test on PAK7, 9%. The “%Inh” value with PCTK1 came out at 4%; in the test with PCTK2, 10%; in the test on PCTK3, 11%; in the test with PDGFRA, 0%.
Turning to `OCCOCCn1ccc2ncnc(Nc3ccc(Oc4cccc(Cl)c4)c(Cl)c3)c21`, the “%Inh” value in the test with PAK1 stood at 0%; in the test on PAK2, 0%; with PAK3, 18%; in the test on PAK4 it was 0%; with PAK6, 0%; in the test with PAK7, 0%. The “%Inh” value in the test with PCTK1 is 0%; in the test on PCTK2, 0%; with PCTK3 it was 6%; in the test on PDGFRA, 0%.
For `CCc1nc(-c2cccc(N(C)S(=O)(=O)c3ccccc3)c2)c(-c2ccnc(Nc3ccc(N4CCN(C(C)=O)CC4)nc3)n2)s1` [GSK1645895], the “%Inh” value with PAK1 turned out to be 6%; in the test on PAK2 it was 0%; with PAK3 it was 0%; in the test on PAK4, 0%; in the test with PAK6, 5%; with PAK7, 5%. Further, the “%Inh” value in the test with PCTK1 amounted to 8%; with PCTK2, 24%; with PCTK3 it was 4%; in the test with PDGFRA it was 14%.
For the compound `COC(=O)c1cccc(NC(=O)NCCNc2ccnc(Nc3ccc(F)cc3)n2)c1` [GSK1379883], the “%Inh” value in the test on PAK1, with PAK2, with PAK3, in the test on PAK4, in the test with PAK6 and in the test on PAK7 was 0% each time. For the same compound, the “%Inh” value in the test on PCTK1, with PCTK2, in the test on PCTK3 and in the test with PDGFRA was 0% each time.
On to `Fc1cccc(COc2ccc(Nc3ncnc4nn5ccccc5c34)cc2Cl)c1` [GW689066], for which the “%Inh” value turned out to be 15% in the test on PAK1; 15% in the test with PAK2; 8% in the test with PAK3; 15% with PAK4; 0% with PAK6; 0% in the test on PAK7. For the same compound, the “%Inh” value in the test on PCTK1, in the test on PCTK2, in the test with PCTK3 and in the test with PDGFRA was 0% in each case.
With `Cc1ccc(O)cc1Nc1cc(C(F)(F)F)nc2ccc(-c3ccncc3)cc12` [GW630823], the “%Inh” value in the test on PAK1 was 21%; in the test with PAK2 it was 10%; in the test with PAK3 it was 0%; in the test with PAK4 it was 21%; with PAK6 it was 20%; in the test with PAK7 it was 7%. For the same compound, the “%Inh” value in the test on PCTK1 turned out to be 0%; with PCTK2, 2%; with PCTK3, 0%; with PDGFRA, 0%.
In the case of `COc1ccc(NC(=O)Nc2ccc(C)c(-c3ccc(C(=O)Nc4ccncc4)cc3)c2)cc1` [GSK1398475], the “%Inh” value in the test with PAK1 is 0%; with PAK2, 0%; in the test on PAK3, 3%; with PAK4 it was 0%; with PAK6, 0%; in the test on PAK7, 9%. Besides, the “%Inh” value in the test on PCTK1 is 0%; in the test on PCTK2, 0%; with PCTK3, 0%; with PDGFRA it was 28%.
As to `Cc1cccc(-c2nc(Nc3ccc4[nH]nnc4c3)c3ccccc3n2)n1` [GW867587], the “%Inh” value in the test with PAK1 worked out at 9%; with PAK2 it was 41%; with PAK3, 0%; in the test on PAK4 it was 0%; with PAK6, 0%; in the test with PAK7, 0%. Besides, the “%Inh” value in the test on PCTK1, in the test on PCTK2, with PCTK3 and with PDGFRA was 0% in each case.
`CN1c2ccc(-c3ccc(C(=O)NCCO)cc3)cc2-c2[nH]ncc2S1(=O)=O`: the “%Inh” value with PAK1 is given as 12%; in the test on PAK2 it was 32%; in the test on PAK3, 20%; in the test with PAK4 it was 35%; in the test with PAK6, 7%; in the test with PAK7, 16%. Besides, the “%Inh” value in the test on PCTK1 was 0%; in the test on PCTK2, 28%; in the test with PCTK3, 0%; in the test on PDGFRA, 35%.
